{
  "source": "paper PMC7819943",
  "about": "“Rice protein-binding microarrays: a tool to detect cis-acting elements near promoter regions in rice”",
  "note": "The full ranking holds about 68,000 sequences; the median of “fluorescence intensity (a.u.)” is about 9,100, and the highest 2% start at about 16,000. The sample as a whole holds a higher share of the highest values than the screen did.",
  "data": [
    {"target": "OsWRKY34 (Oryza sativa, UniProt Q0JBA9 1-250)", "sequence (Q0JBA9 entry or part of it)": "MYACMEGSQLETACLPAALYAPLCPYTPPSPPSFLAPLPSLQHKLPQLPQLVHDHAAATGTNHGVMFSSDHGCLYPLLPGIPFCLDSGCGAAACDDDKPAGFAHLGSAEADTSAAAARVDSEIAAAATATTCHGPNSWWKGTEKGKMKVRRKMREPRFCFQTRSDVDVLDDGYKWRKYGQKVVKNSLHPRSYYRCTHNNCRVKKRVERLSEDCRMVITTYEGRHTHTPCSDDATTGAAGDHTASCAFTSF", "test": "protein-binding microarray (RPBM); PBS, 2% BSA, 51.3 ng/ul salmon testes DNA, 50 uM zinc acetate, 200 nM TF, 25 C, 1 h; high values mean tight binding", "conditions": "protein: recombinant; tags: N-terminal polyhistidine and DsRed monomer fusion (pET32a); label: CyDye5-dUTP incorporated in the synthesized complementary strand; 3' TTTTT single-stranded linker to array surface; dsDNA, one strand shown", "how_it_was_run": "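Binding signal here means per-feature fluorescence intensity in arbitrary units. The values were read on an Axon 4000B scanner after a custom Agilent array, double-stranded by primer extension with Cy5-dUTP, was incubated with 200 nM protein at 25 °C for 1 h in PBS with 2% BSA, salmon testes DNA and 50 µM zinc acetate, then washed. The proteins were transcription factors with an N-terminal polyhistidine tag and DsRed, expressed in E. coli BL21-CodonPlus and purified on Ni–NTA.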", "values": [
      {"sequence": "GCGGGTGTGGCATTGTGGGTAATCTCGGCCGTTCAAATATCGGAGTCACCTAGTGCAG", "binding signal": "17300 fluorescence intensity (a.u.)"},
      {"sequence": "GTGTTCTCATTGTATTGGGTATTCAAATGTTTTGTAATATCGGAGTCACCTAGTGCAG", "binding signal": "9730 fluorescence intensity (a.u.)"},
      {"sequence": "TTACCAAACTGAAAATAAAAATGTGTGTTTTTTTTAATATCGGAGTCACCTAGTGCAG", "binding signal": "9410 fluorescence intensity (a.u.)"},
      {"sequence": "AATCATCACATCATCACCGTCATCTTCTCTAGCATAGCAACGGAGTCACCTAGTGCAG", "binding signal": "8050 fluorescence intensity (a.u.)"},
      {"sequence": "CCTTCCCATGCTGCTGTGATGTGTCATACGCCGCCGCCACCGGAGTCACCTAGTGCAG", "binding signal": "9920 fluorescence intensity (a.u.)"},
      {"sequence": "TCCCAACCACACCCACCCACCCGCCCAATCCATCCACCAACGGAGTCACCTAGTGCAG", "binding signal": "8860 fluorescence intensity (a.u.)"},
      {"sequence": "TCCCTTCAAATATTGTTTTTCTTTTAACACTCAATCTCTCCGGAGTCACCTAGTGCAG", "binding signal": "8940 fluorescence intensity (a.u.)"},
      {"sequence": "TAGAATTACATCTGATATACCGGTCTTACGCTCTTAGATTCGGAGTCACCTAGTGCAG", "binding signal": "8860 fluorescence intensity (a.u.)"},
      {"sequence": "GCCCAGCCCAGGCCCACCTTATGTTTTGTTGCATCTCTACCGGAGTCACCTAGTGCAG", "binding signal": "10700 fluorescence intensity (a.u.)"},
      {"sequence": "CTCTCTCCACCCTCAGCCGCCACACTCCCATCCATTCTCCCGGAGTCACCTAGTGCAG", "binding signal": "9060 fluorescence intensity (a.u.)"},
      {"sequence": "TTTTTTACCATGGGTCTTGCATTGAATTTTTCTTTTTTTTCGGAGTCACCTAGTGCAG", "binding signal": "9890 fluorescence intensity (a.u.)"},
      {"sequence": "TCATCCGCACCAACACCATTAGTTATATTACCCACACATCCGGAGTCACCTAGTGCAG", "binding signal": "8520 fluorescence intensity (a.u.)"},
      {"sequence": "GAACCCACATCCCACCATGACGCGCAATTACCTCATTATCCGGAGTCACCTAGTGCAG", "binding signal": "17000 fluorescence intensity (a.u.)"},
      {"sequence": "AATAGGGCATGAACCCCAGCCATTTCTCCTCATCCCACACCGGAGTCACCTAGTGCAG", "binding signal": "63200 fluorescence intensity (a.u.)"},
      {"sequence": "TGCCTAGATGAATACTGCATGTTTTTTTTTTGTTTGATTTCGGAGTCACCTAGTGCAG", "binding signal": "9620 fluorescence intensity (a.u.)"},
      {"sequence": "TCCACCCATCGTTCTCATGACCTGCCAACCCCATCCCAGCCGGAGTCACCTAGTGCAG", "binding signal": "10000 fluorescence intensity (a.u.)"},
      {"sequence": "CACAGGGCATGAATTGATGAATAGGATGGCCATTTTTTTTCGGAGTCACCTAGTGCAG", "binding signal": "65000 fluorescence intensity (a.u.)"},
      {"sequence": "TCCACCCATCCTCATCATTATCCTCTCTCTCCTCTCTCACCGGAGTCACCTAGTGCAG", "binding signal": "9640 fluorescence intensity (a.u.)"},
      {"sequence": "TCCTGTGCGCCTCCCTCGAGCGTGTGACTGTGTTTGTGACCGGAGTCACCTAGTGCAG", "binding signal": "8710 fluorescence intensity (a.u.)"},
      {"sequence": "TTTAAGTTTGTTTGGTTGTGGGTTATAGGCTCTATTTCAACGGAGTCACCTAGTGCAG", "binding signal": "12000 fluorescence intensity (a.u.)"},
      {"sequence": "ATTTGCATGACATATATCATTACTACATTATTTTATATAGCGGAGTCACCTAGTGCAG", "binding signal": "8930 fluorescence intensity (a.u.)"},
      {"sequence": "GTGTGTTATTTTCTTCCACTCTTTAGTTTTCACTTTTTGACGGAGTCACCTAGTGCAG", "binding signal": "9240 fluorescence intensity (a.u.)"},
      {"sequence": "GTTGCCCTTTTGCTCCTGTTGTCTTCTCCGCTCCTGTCGTCGGAGTCACCTAGTGCAG", "binding signal": "9800 fluorescence intensity (a.u.)"},
      {"sequence": "TGGCATTTTTTTTTTCTTGTGAAAAACCGACGAGAGGAAGCGGAGTCACCTAGTGCAG", "binding signal": "8190 fluorescence intensity (a.u.)"},
      {"sequence": "GTTCATTTTATAGTCTAGCAAAATTTCCTCTCTTTTTTTTCGGAGTCACCTAGTGCAG", "binding signal": "10700 fluorescence intensity (a.u.)"},
      {"sequence": "ATGTTTGTTTGGTTGACTGCACTTGGTCCGACGGATGAAACGGAGTCACCTAGTGCAG", "binding signal": "8720 fluorescence intensity (a.u.)"},
      {"sequence": "ATCCTAAAATGTTTGACACCATTGACTTTTTTAAAAATGTCGGAGTCACCTAGTGCAG", "binding signal": "8790 fluorescence intensity (a.u.)"},
      {"sequence": "TCGCGACCTCTCATCTATCGATCTTTGCATACATATATATCGGAGTCACCTAGTGCAG", "binding signal": "17800 fluorescence intensity (a.u.)"},
      {"sequence": "CATGTAATTCTCTTCACTTTTGCTTGTTTGGGTTGTGAAACGGAGTCACCTAGTGCAG", "binding signal": "10100 fluorescence intensity (a.u.)"},
      {"sequence": "ACCATCACTTTTACTCTCTTTCTGCCTTAAAATCTCAATACGGAGTCACCTAGTGCAG", "binding signal": "8590 fluorescence intensity (a.u.)"},
      {"sequence": "ATCCGCAGACCAAGTCAACACTGCTACGTGAACACCACATCGGAGTCACCTAGTGCAG", "binding signal": "9850 fluorescence intensity (a.u.)"},
      {"sequence": "GGCGAGTGGCGGATTTGTTTTTGGTTTGTTTTTGAGTTTGCGGAGTCACCTAGTGCAG", "binding signal": "9060 fluorescence intensity (a.u.)"},
      {"sequence": "CATCTACGTGCTCTCTTTGGTTGGGGTGTTCTTGCTGCTACGGAGTCACCTAGTGCAG", "binding signal": "17700 fluorescence intensity (a.u.)"},
      {"sequence": "AATTGGGTTCGAATTTTTCTCTGGTTCGCTTGTGATTTTGCGGAGTCACCTAGTGCAG", "binding signal": "8240 fluorescence intensity (a.u.)"},
      {"sequence": "GCCTGCTATTGTACCTGCTTTAATATAGCCAACCTACTATCGGAGTCACCTAGTGCAG", "binding signal": "8330 fluorescence intensity (a.u.)"},
      {"sequence": "AGTTACTGAGTTAGACGTCTCAAGCTGTGTCGTGGAATAACGGAGTCACCTAGTGCAG", "binding signal": "8700 fluorescence intensity (a.u.)"},
      {"sequence": "TCCTGTCCAGTCTCCACTCGCAAACCCTTCTCGCCGCCATCGGAGTCACCTAGTGCAG", "binding signal": "10400 fluorescence intensity (a.u.)"},
      {"sequence": "AAGGACCCAGCTGTTCGCCACGTGTGCGTGTTGACTTCCACGGAGTCACCTAGTGCAG", "binding signal": "9780 fluorescence intensity (a.u.)"},
      {"sequence": "CTTTTTCCTTGCAATCGTGATTCTTTTTTTTTTCCCTTTTCGGAGTCACCTAGTGCAG", "binding signal": "17400 fluorescence intensity (a.u.)"},
      {"sequence": "AAAATCTGTCATCGTCGTATCATGCATGTCGAATGTTTTGCGGAGTCACCTAGTGCAG", "binding signal": "8380 fluorescence intensity (a.u.)"},
      {"sequence": "CTCTTGAACGTTGTCGCCCGCCGTTTCCCGCCGCTGTCTCCGGAGTCACCTAGTGCAG", "binding signal": "18200 fluorescence intensity (a.u.)"},
      {"sequence": "TCTCGAGGTTGTTACATTGTACTTGTCGCTAGCTCGTCATCGGAGTCACCTAGTGCAG", "binding signal": "8400 fluorescence intensity (a.u.)"}
    ]}
  ]
}
